This is part of a sample that, as a whole, favours compounds with a hit. Of some 83,000 tested, about 20% had one in any assay.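 The endpoint reported here, percent growth, reads 100 for growth as untreated, 0 for no net growth and -100 for all cells dead.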 Activity calls are given as the source filed them. Rule for the calls: active = growth percent below 10; inactive = the rest.
Each compound was assayed on NCI-H522 lung (assay: NCI-60 one-dose screen, 48 h (100 = growth as untreated, 0 = no growth, -100 = all killed)). Details: 10 µM.

Q: With Cc1ccc(N)cc1[N+](=O)[O-] as the compound, how does the growth read?
A: Its growth is 94.5% (inactive).

Q: Which growth does the source give for CC(C)COC(=O)COC(=O)OCCOCCOC(=O)OCC(=O)OCC(C)C here?
A: Its growth is 95.9% (inactive).

Q: Which growth does the source give for Nc1ccc(N)c([N+](=O)[O-])c1 here?
A: The growth was 86.4% (inactive).

Q: CC1(c2ccccc2)NC(=O)NC1=O (centres undefined) was tested. Which growth did it give?
A: Its growth is 99.4% (inactive).

Q: With O=[N+]([O-])c1ccc(CO)cc1 as the compound, how does the growth read?
A: The growth was 104% (inactive).

Q: O=c1cc(-c2ccccc2)[nH]c2c1CCCC2 was tested. Which growth did it give?
A: Its growth is 13.6% (inactive).

Q: With C=C1CC/C=C(\C)C(=O)C[C@@H]2[C@@H]1CC2(C)C as the compound, how does the growth read?
A: The growth was 85.3% (inactive).

Q: With COc1ccc(C(O)c2ccccc2)cc1 (centres undefined) as the compound, how does the growth read?
A: The growth was 94.8% (inactive).

Q: For CCOC(=O)c1cc(/C=C/c2ccc(Cl)cc2Cl)on1, which growth is on record?
A: The growth was 54.5% (inactive).

Q: CC(=O)c1ccc(C)c(N)c1 was tested. Which growth did it give?
A: Its growth is 99.9% (inactive).

Q: For NC(=S)CN1CCOCC1, which growth is on record?
A: The growth was 97.9% (inactive).

Q: With CNC(=S)NC(C)(C)C as the compound, how does the growth read?
A: Its growth is 98% (inactive).

Q: For CC(=O)Nc1c(C)cc(C)cc1C, which growth is on record?
A: Its growth is 94% (inactive).

Q: O=C(Nc1cc(-c2ccccc2)[nH]n1)c1ccc(Cl)cc1 was tested. Which growth did it give?
A: The growth was 72.5% (inactive).

Q: For O=C(NC1CCCCC1)OCc1c(COC(=O)NC2CCCCC2)c(-c2ccc(Cl)c(Cl)c2)n2c1CCC2, which growth is on record?
A: Its growth is -23.9% (active).

Q: CC(C)=C(NC(=O)c1ccccc1)C(=O)O was tested. Which growth did it give?
A: The growth was 92.3% (inactive).

Q: For Nc1ccc(N=Nc2ccc(S(=O)(=O)O)cc2)c2ccccc12, which growth is on record?
A: The growth was 95.7% (inactive).

Q: For CN(C)c1ccc(C(c2ccc(O)cc2)c2ccc(N(C)C)cc2)cc1, which growth is on record?
A: The growth was 81.1% (inactive).

Q: With CN(C)c1ccc(CNC(C(=O)c2ccccc2)c2ccccc2)cc1 (centres undefined) as the compound, how does the growth read?
A: The growth was 85.4% (inactive).

— PubChem BioAssay (NCI)
